According to PubChem BioAssay (Tox21):
Inconclusive results are not listed. Active and inactive are the calls of the source. Unless noted, calls follow the shape of the dose curve; as a rule, active = well fitted curve in the direction sought with a large enough effect in the repeat runs; inconclusive = weak or mixed curves; inactive = no such curve, though single readings can be large; an effect the other way counts as inactive or inconclusive.

Tests used:
[1] = qHTS assay for small molecules that induce genotoxicity in human embryonic kidney cells expressing luciferase-tagged ATAD5 (AID 651632); also: nearly all actives have a fitted effect of over 15% in size
Procedure, shortened: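 HEK293T cells carrying luciferase-tagged ATAD5 were given compound or DMSO vehicle and incubated 16 hr at 37C, 5% CO2. Luciferase activity was read after 30 min at room temperature with Amplite; a rise signals genotoxic stress.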

[2] = qHTS assay for small molecules that induce genotoxicity in human embryonic kidney cells expressing luciferase-tagged ATAD5 - cell viability (AID 651634; calls by dose curve; also: potency is read from the fitted curve at half-maximal effect; nearly all actives have a fitted effect of over 25% in size)
Procedure, shortened: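 HEK293T cells carrying luciferase-tagged ATAD5, 2,000 cells/well, exposed to compound for 15.5 hr at 37C. Viability read as live-cell protease activity by CellTiter-Fluor fluorescence after 30 min at 37C.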

[3] = qHTS assay for small molecule disruptors of the mitochondrial membrane potential - cell viability (AID 720634; calls by dose curve;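 also: human HepG2 liver cancer cells; series mostly up to about 83 µM; nearly all actives have a fitted effect of over 20% in size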)
Procedure, shortened: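 HepG2 cells, 2,000 per well, attached overnight, then treated 1 hr at 37 C, 5% CO2. Viability read as ATP by CellTiter-Glo luminescence after 30 min at room temperature. Read in the same wells as the m-MPI membrane-potential dye assay.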

[4] = qHTS assay for small molecule disruptors of the mitochondrial membrane potential (AID 720635); also: potency is read from the fitted curve at half-maximal effect
Procedure, shortened: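 HepG2 cells exposed to compound 1 hr at 37C, then Mito-MPS dye 30 min. Ratio read of aggregate (540/590 nm) versus monomer (490/535 nm) fluorescence.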

[5] = qHTS assay to test for compound auto fluorescence at 590 nm (red) in HepG2 cells (AID 720674)
Procedure, shortened: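 Fluorescence at 590 nm emission following 540 nm excitation was recorded from HepG2 wells one hour after compound transfer, with DMSO-only wells as vehicle and Rose Bengal sodium equivalency as the scale.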

[6] = qHTS assay to test for compound auto fluorescence at 535 nm (green) in HepG2 cells (AID 720675)
[7] = qHTS assay to test for compound auto fluorescence at 460 nm (blue) in HEK293 cells (AID 720678)
Procedure, shortened: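 HEK293 cells (2,000 per well, medium with 10% dialyzed FBS) attached for 4-5 hr at 37C, then received compound and stood overnight at 37C, 5% CO2. Blue fluorescence was read at Ex/Em 405/460 nm and expressed relative to triamterene.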

[8] = qHTS assay to test for compound auto fluorescence at 590 nm (red) in HEK293 cells (AID 720679)
Procedure, shortened: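 HEK293 cells (2,000/well, medium with 10% dialyzed FBS) attached for 4-5 hr at 37C, received 23 nL compound and were incubated overnight at 37C, 5% CO2. Red fluorescence was then read at 540/590nm Ex/Em, referenced to Rose Bengal sodium.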

[9] = qHTS assay to test for compound auto fluorescence at 535 nm (green) in HEK293 cells (AID 720680)
[10] = qHTS assay to test for compound auto fluorescence at 460 nm (blue) in HEK293 cell free culture (AID 720681)
Procedure, shortened: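 Compounds were added to cell-free DMEM with 10% FBS and fluorescence read directly. The blue channel used 405 nm excitation and 460 nm emission, with triamterene as the reference fluorophore.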

[11] = qHTS assay to test for compound auto fluorescence at 535 nm (green) in HEK293 cell free culture (AID 720682)
Procedure, shortened: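 Cell-free medium (DMEM, 10% FBS) receives compound or DMSO by pintool. Plate read directly at Ex 485/Em 535 nm. Signal converted to fluorescein equivalency.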

[12] = qHTS assay to test for compound auto fluorescence at 590 nm (red) in HEK293 cell free culture (AID 720683)
Procedure, shortened: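 Cell-free wells of DMEM with 10% FBS received compound, and intrinsic fluorescence was read at excitation/emission 540/590 nm. Values expressed as equivalence to Rose Bengal sodium.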

[13] = qHTS assay to test for compound auto fluorescence at 590 nm (red) in HepG2 cell free culture (AID 720684)
Procedure, shortened: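 Compound was pinned into wells holding MEM with 10% FBS and no cells, and red fluorescence was read at Ex/Em 540/590 nm. Signal is expressed as auto fluorescence equivalency relative to Rose Bengal sodium.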

[14] = qHTS assay to test for compound auto fluorescence at 460 nm (blue) in HepG2 cell free culture (AID 720685)
Procedure, shortened: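 Compound (23 nL) or DMSO pinned into cell-free MEM with 10% FBS; blue fluorescence read at 405/460 nm excitation/emission, expressed as auto-fluorescence equivalency to triamterene.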

[15] = qHTS assay to test for compound auto fluorescence at 535 nm (green) in HepG2 cell free culture (AID 720686)
[16] = qHTS assay to test for compound auto fluorescence at 460 nm (blue) in HepG2 cells (AID 720687)
Procedure, shortened: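 HepG2 cells in MEM with 10% FBS, attached overnight at 37 C, were exposed to compound or DMSO for 1 hr at 37 C, 5% CO2. Blue fluorescence was read at 405/460 nm, with triamterene as reference fluorophore.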

[17] = qHTS assay to identify small molecule antagonists of the glucocorticoid receptor (GR) signaling pathway - cell viability counter screen (AID 720693); also: potency is read from the fitted curve at half-maximal effect; nearly all actives have a fitted effect of over 55% in size
[18] = qHTS assay for identifying genotoxic compounds that show differential cytotoxicity against isogenic chicken DT40 cell lines with known DNA damage response pathways - Rev3 mutant cell line (AID 743014); also: potency is read from the fitted curve at half-maximal effect; nearly all actives have a fitted effect of over 55% in size
[19] = qHTS assay for identifying genotoxic compounds that show differential cytotoxicity against isogenic chicken DT40 cell lines with known DNA damage response pathways - Rad54/Ku70 mutant cell line (AID 743015); also: potency is read from the fitted curve at half-maximal effect; nearly all actives have a fitted effect of over 60% in size
[20] = qHTS assay to identify small molecule antagonists of the androgen receptor (AR) signaling pathway - cell viability counter screen (AID 743033; also: potency is read from the fitted curve at half-maximal effect; nearly all actives have a fitted effect of over 45% in size)
[21] = target: Androgen receptor (Homo sapiens) (UniProt P10275); assay: qHTS assay to identify small molecule antagonists of the androgen receptor (AR) signaling pathway (AID 743035; active = well fitted inhibition curve with a large enough effect in the signal ratio in the repeat runs, not every such curve was filed as active; the % refers to the signal ratio; also: potency is read from the fitted curve at half-maximal effect)
Procedure, shortened: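 HEK293 cells stably carrying UAS-beta-lactamase reporter, 2,000/well, given compounds plus R1881 agonist and incubated 16 h at 37C. LiveBLAzer B/G FRET substrate then added for 2 h at room temperature before fluorescence reading.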

[22] = qHTS assay to identify small molecule antagonists of the thyroid receptor (TR) signaling pathway - cell viability counter screen (AID 743064); also: nearly all actives have a fitted effect of over 50% in size; also: potency is read from the fitted curve at half-maximal effect
Procedure, shortened: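 GH3.TRE-Luc cells, 4 h pre-plating; cpd + T3 1 nM final; 37 °C 23.5 h; CellTiter-Fluor 30 min; fluorescence read.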

[23] = qHTS assay to identify small molecule antagonists of the thyroid receptor (TR) signaling pathway (AID 743065); also: nearly all actives have a fitted effect of over 55% in size; also: potency is read from the fitted curve at half-maximal effect
Procedure, shortened: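 GH3.TRE-Luc rat pituitary cells (two TREs driving luciferase) were dosed with compound, then stimulated with 1 nM T3 (final) for 23.5 h at 37 C. ONE-Glo luminescence was the read-out, with CellTiter-Fluor fluorescence as the cytotoxicity counter-screen.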

[24] = test system: thyroid hormone receptor (rat, GH3 cells); assay: qHTS assay to identify small molecule agonists of the thyroid receptor (TR) signaling pathway (AID 743066; calls by dose curve)
[25] = qHTS assay to identify small molecule antagonists of the estrogen receptor alpha (ER-alpha) signaling pathway - cell viability counter screen (AID 743074; calls by dose curve;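 also: HEK293 cells carrying ER-alpha-UAS-bla reporter stimulated with 17beta-estradiol; potency is read from the fitted curve at half-maximal effect; nearly all actives have a fitted effect of over 45% in size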)
[26] = target: Estrogen receptor (Homo sapiens) (UniProt P03372); assay: qHTS assay to identify small molecule agonists of the estrogen receptor alpha (ER-alpha) signaling pathway (AID 743075; calls by dose curve;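 also: HEK293 GripTite cells with ER-alpha and UAS-driven beta-lactamase reporter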)
[27] = qHTS assay to identify small molecule antagonists of the estrogen receptor alpha (ER-alpha) signaling pathway using the BG1 cell line - cell viability counter screen (AID 743081);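 also: compound given together with 17beta-estradiol as the ER stimulus; series mostly up to about 70 µM; nearly all actives have a fitted effect of over 45% in size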
Aromatase (Homo sapiens) = Aromatase (Homo sapiens) (UniProt P11511); assay: qHTS assay to identify aromatase inhibitors (AID 743083); also: series mostly up to about 70 µM; nearly all actives have a fitted effect of over 55% in size
[28] = qHTS assay to identify aromatase inhibitors - cell viability counter screen (AID 743084)
[29] = qHTS assay to identify small molecule that activate the aryl hydrocarbon receptor (AhR) signaling pathway - cell viability counter screen (AID 743086); also: nearly all actives have a fitted effect of over 45% in size; also: potency is read from the fitted curve at half-maximal effect
Procedure, shortened: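 HepG2-AhR-luc (HG2L7.5c1) cells, 4000/well, treated 24 h at 37 C with compound; viability measured as CellTiter-Fluor fluorescence after 30 min in the same wells as the luciferase read.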

[30] = target: Acetylcholinesterase (Homo sapiens) (UniProt P22303); assay: Acetylcholinesterase (AChE) small molecule antagonists: fluorescence cell-based qHTS assay (AID 1347398; calls by dose curve; also: nearly all actives have a fitted effect of over 50% in size); settings: Potency: AChE activity; outcome: AChE activity
Procedure, shortened: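 SH-SY5Y cells (2000/well), attached overnight, incubated with compound 30 min at 37 C. Acetylthiocholine plus Thiolite Green then added for 40 min at room temperature. Thiocholine fluorescence (Ex/Em 490/520 nm) reports cellular AChE activity.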

[31] = target: Acetylcholinesterase (Homo sapiens) (UniProt P22303); assay: Acetylcholinesterase (AChE) small molecule antagonists: enzyme-based qHTS assay with human liver microsomes (AID 1347399; calls by dose curve; also: nearly all actives have a fitted effect of over 60% in size); settings: Potency: qHTS inhibition; outcome: qHTS inhibition
Procedure, shortened: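 Recombinant human AChE (50 mU/mL in the enzyme mix) and human liver microsomes (0.25 mg/mL final) were preincubated with compound and NADPH (0.25 mg/mL final) for 30 min at 37 C. Acetylthiocholine/DTNB was then added; thiocholine was read colorimetrically after 10 min at room temperature.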

[32] = target: Aryl hydrocarbon receptor (Homo sapiens) (UniProt P35869); assay: qHTS assay to identify small molecule that activate the aryl hydrocarbon receptor (AhR) signaling pathway (AID 743085);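 also: HG2L7.5c1 human HepG2 liver cells with stably integrated DRE-driven firefly reporter; series mostly up to about 70 µM; nearly all actives have a fitted effect of over 15% in size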
Procedure, shortened: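 Luminescence read-out: ONE-Glo reagent, 30 min at room temperature, in HG2L7.5c1 HepG2 reporter cells treated 24 h at 37C. Viability was measured beforehand by CellTiter-Fluor fluorescence after 30 min at 37C.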

[33] = target: Glucocorticoid receptor (Homo sapiens) (UniProt P04150); assay: qHTS assay to identify small molecule antagonists of the glucocorticoid receptor (GR) signaling pathway (AID 720692; active = well fitted inhibition curve with a large enough effect in the signal ratio in the repeat runs, not every such curve was filed as active; the % refers to the signal ratio; also: potency is read from the fitted curve at half-maximal effect)
Procedure, shortened: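 GR-bla HeLa cells carrying a GRE-driven beta-lactamase reporter received compound after 4 h plating, then dexamethasone (5 nM final). After 18 h at 37C, the FRET substrate was loaded for 2 h at room temperature and fluorescence read.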

[34] = target: Androgen receptor (Homo sapiens) (UniProt P10275); assay: qHTS assay to identify small molecule agonists of the androgen receptor (AR) signaling pathway (AID 743036; active = well fitted activation curve with a large enough effect in the signal ratio in the repeat runs, with a control signal flat, not every such curve was filed as active; the % refers to the signal ratio)
Procedure, shortened: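 AR-bla HEK293 cells, 2,000/well; 4 h preincubation 37C/5% CO2; compound (DMSO) 16 h at 37C; LiveBLAzer B/G FRET substrate 2 h RT; fluorescence intensity read-out.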

[35] = target: Androgen receptor (Homo sapiens) (UniProt P10275); assay: qHTS assay to identify small molecule agonists of the androgen receptor (AR) signaling pathway using the MDA cell line (AID 743040; also: nearly all actives have a fitted effect of over 20% in size)
Procedure, shortened: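 MDA-kb2 breast carcinoma cells carrying MMTV-luciferase (responsive to AR and GR), plated 5 h then treated 16 h with compounds at 37C, 0% CO2. Read-out was ONE-Glo luminescence after 30 min at room temperature.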

Measured: Potency

Chain of Androgen receptor (Homo sapiens) (P10275 whole entry, looked up): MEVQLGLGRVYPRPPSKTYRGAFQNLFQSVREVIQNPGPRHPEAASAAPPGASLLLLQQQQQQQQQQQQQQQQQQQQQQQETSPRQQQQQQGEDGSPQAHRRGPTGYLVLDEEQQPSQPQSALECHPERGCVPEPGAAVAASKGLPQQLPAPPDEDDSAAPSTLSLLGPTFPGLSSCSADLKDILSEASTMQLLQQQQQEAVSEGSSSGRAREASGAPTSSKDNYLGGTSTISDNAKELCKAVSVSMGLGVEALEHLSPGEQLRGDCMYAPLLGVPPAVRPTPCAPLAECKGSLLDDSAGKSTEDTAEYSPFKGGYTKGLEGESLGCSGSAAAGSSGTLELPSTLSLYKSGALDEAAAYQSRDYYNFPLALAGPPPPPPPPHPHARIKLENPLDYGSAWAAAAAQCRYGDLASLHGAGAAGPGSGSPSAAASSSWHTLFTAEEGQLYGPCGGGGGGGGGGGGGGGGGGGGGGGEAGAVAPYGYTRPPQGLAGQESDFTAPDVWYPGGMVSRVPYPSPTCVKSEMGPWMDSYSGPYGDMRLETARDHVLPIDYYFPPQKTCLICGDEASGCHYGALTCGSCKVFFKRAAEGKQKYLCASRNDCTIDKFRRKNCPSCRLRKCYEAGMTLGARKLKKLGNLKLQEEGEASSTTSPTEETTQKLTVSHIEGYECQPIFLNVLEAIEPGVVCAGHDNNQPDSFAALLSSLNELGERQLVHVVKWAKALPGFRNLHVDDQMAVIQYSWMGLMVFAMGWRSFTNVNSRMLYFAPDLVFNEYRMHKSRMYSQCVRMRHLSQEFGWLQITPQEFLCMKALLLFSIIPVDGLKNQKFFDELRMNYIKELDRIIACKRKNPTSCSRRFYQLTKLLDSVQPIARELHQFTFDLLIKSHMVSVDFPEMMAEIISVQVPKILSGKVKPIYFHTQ
Chain of Acetylcholinesterase (Homo sapiens) (P22303 whole entry, looked up): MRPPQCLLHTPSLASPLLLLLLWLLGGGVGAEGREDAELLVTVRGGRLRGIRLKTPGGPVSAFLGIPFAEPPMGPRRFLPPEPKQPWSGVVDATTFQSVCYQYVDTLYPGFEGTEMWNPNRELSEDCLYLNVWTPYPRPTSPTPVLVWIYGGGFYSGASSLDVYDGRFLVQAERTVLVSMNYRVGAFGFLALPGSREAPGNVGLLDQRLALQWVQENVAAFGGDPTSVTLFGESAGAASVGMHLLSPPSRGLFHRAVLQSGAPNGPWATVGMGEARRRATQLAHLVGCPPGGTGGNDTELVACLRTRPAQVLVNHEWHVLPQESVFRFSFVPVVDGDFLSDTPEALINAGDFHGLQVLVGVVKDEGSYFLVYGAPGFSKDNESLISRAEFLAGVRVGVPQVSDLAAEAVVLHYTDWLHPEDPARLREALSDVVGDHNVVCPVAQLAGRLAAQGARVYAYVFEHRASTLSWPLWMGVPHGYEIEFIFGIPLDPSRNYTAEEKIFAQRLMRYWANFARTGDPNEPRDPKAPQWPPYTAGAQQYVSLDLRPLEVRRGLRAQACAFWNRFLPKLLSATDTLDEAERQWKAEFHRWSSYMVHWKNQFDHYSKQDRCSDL
Chain of Estrogen receptor (Homo sapiens) (P03372 whole entry, looked up): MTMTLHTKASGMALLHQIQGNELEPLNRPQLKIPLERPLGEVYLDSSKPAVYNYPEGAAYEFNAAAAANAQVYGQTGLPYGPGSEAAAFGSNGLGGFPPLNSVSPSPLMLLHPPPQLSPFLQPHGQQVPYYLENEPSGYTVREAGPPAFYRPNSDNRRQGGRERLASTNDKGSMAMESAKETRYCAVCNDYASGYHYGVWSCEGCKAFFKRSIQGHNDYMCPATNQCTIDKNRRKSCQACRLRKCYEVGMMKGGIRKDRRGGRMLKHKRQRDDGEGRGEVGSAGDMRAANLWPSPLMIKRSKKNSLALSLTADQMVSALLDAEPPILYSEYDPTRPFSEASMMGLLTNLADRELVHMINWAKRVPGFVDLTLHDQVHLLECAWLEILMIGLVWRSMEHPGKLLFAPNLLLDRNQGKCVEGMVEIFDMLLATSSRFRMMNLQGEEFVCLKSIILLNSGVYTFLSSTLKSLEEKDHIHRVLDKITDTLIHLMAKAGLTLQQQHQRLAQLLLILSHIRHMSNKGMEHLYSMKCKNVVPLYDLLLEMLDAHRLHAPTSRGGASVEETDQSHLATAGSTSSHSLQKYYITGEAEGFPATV
Chain of Aryl hydrocarbon receptor (Homo sapiens) (P35869 whole entry, looked up): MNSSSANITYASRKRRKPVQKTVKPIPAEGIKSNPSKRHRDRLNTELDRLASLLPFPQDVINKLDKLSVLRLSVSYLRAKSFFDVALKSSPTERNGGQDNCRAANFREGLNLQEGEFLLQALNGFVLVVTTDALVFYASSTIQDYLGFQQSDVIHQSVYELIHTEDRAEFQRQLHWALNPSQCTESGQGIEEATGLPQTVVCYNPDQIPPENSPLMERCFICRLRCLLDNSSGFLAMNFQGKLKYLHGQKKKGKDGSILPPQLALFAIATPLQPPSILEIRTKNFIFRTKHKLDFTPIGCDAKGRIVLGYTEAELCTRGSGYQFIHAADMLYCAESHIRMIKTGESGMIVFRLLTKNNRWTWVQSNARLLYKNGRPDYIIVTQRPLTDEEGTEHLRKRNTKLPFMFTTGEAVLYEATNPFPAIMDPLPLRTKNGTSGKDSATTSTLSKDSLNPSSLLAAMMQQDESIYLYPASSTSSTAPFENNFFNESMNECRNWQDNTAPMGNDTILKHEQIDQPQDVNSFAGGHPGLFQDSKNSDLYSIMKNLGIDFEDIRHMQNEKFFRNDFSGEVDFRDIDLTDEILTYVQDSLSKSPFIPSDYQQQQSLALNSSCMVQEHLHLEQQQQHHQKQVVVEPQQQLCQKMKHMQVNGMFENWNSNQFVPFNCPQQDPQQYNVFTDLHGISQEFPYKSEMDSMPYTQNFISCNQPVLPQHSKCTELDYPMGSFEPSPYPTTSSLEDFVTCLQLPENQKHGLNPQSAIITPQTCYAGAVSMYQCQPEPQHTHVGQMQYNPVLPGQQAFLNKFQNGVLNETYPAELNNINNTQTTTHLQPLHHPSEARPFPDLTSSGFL
Chain of Aromatase (Homo sapiens) (P11511 whole entry, looked up): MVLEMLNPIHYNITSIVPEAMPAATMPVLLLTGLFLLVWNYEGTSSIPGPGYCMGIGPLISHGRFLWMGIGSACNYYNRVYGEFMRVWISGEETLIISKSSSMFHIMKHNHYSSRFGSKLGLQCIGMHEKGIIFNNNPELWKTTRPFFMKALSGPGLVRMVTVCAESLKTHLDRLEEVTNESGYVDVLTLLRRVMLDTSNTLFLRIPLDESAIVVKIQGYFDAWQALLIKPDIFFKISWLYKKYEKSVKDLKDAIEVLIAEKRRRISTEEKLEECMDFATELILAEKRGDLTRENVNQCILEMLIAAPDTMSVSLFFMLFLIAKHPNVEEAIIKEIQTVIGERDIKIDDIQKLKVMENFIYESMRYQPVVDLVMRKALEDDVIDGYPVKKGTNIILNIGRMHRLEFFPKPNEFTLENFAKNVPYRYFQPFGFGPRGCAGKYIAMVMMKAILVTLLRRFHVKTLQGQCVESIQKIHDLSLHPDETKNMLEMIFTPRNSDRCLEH
Chain of Glucocorticoid receptor (Homo sapiens) (P04150 whole entry, looked up): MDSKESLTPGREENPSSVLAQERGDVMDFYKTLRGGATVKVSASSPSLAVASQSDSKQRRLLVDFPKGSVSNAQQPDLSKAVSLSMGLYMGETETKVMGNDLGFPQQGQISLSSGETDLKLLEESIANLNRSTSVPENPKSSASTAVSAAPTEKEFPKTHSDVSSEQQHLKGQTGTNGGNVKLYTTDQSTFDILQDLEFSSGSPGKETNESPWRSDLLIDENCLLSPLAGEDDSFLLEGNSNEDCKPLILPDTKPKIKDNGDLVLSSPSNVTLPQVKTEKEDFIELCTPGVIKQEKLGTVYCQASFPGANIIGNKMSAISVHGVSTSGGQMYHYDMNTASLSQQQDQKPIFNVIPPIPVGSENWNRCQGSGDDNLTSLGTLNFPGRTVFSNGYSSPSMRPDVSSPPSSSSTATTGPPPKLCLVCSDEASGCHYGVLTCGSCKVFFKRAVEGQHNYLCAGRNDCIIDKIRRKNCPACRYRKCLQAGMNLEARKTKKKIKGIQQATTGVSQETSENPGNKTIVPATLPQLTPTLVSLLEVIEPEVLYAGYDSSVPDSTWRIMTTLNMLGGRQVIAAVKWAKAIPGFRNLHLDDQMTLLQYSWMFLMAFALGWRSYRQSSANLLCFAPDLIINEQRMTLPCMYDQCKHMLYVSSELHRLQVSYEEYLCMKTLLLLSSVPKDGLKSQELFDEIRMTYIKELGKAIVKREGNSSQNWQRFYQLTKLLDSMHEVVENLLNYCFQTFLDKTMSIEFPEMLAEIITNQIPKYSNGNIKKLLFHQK

CC(=O)O[C@H]1C[C@H](O[C@H]2[C@@H](O)C[C@H](O[C@H]3[C@@H](O)C[C@H](OC4CC[C@@]5(C)C(CC[C@@H]6[C@@H]5CC[C@]5(C)[C@@H](C7=CC(=O)OC7)[C@@H](O)C[C@]65O)C4)O[C@@H]3C)O[C@@H]2C)O[C@H](C)[C@H]1O[C@@H]1O[C@H](CO)[C@@H](O)[C@H](O)[C@H]1O (stereo partly specified)
active: [2] 0.75 µM | [4] 0.944 µM | [17] 2.39 µM | [18] 2.66 µM | [19] 2.66 µM | [20] 0.601 µM | [21] 4.25 µM | [25] 0.379 µM
not listed: [30] | [31] | [32] | [33] | [34] | [35]
inactive: all other assays above

Cc1ccc(N)cc1O
inactive: [30] | [31]

CCCC(c1cc(C(C)(C)C)c(O)cc1C)c1cc(C(C)(C)C)c(O)cc1C
inactive: [30] | [31]

C1CCc2nnnn2CC1
inactive: Aromatase (Homo sapiens) | [32]

CN1C2CCC1CC(OC(c1ccccc1)c1ccc(Cl)cc1)C2 (stereo unspecified)
active: [2] 26.6 µM | [33] 21.3 µM | [17] 23.9 µM | [18] 2.98 µM | [19] 4.22 µM | [20] 15.1 µM | [21] 21.3 µM | [22] 4.73 µM | [23] 5.96 µM | [25] 23.9 µM | [29] 23.7 µM
not listed: [4] | [24] | Aromatase (Homo sapiens) | [28] | [30] | [31]
inactive: all other assays above
